Drawing on PubChem BioAssay (NCI), this text covers growth inhibition for six molecules.

Several values for one entry are separate records, joined by “and”; a condition that tells them apart may be missing. Equal values may be shown once. This is part of a sample that, as a whole, favours compounds with a hit. Of some 79,000 tested, about 15% had one in any assay. Where a structure was tested more than once in an assay, its records may differ in their call. Activity calls are given as the source filed them. No stated cut-off is given here; in the data, active means growth inhibition above about 70%; inactive means the rest.

The nature of experiment [1]: NCI Yeast Anticancer Drug Screen. Data for the rad50 strain (AID 155).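 Further: 0% = growth of vehicle-only cultures of the same strain.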 To be noted: S. cerevisiae rad50 strain growth inhibition, stronger effect = higher value. The method, boiled down: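 Growth of the mutant yeast was measured after compound exposure and referenced to vehicle-treated cultures.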
Experiment [2] can be described thus: NCI Yeast Anticancer Drug Screen. Data for the mec2-1 strain (AID 157). To be noted: S. cerevisiae mec2-1 strain, stronger effect = higher value. The method in brief:
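Cells of the genetically defined mec2-1 yeast strain are incubated with test compound. Inhibition of growth is calculated against vehicle-treated controls.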

Experiment [3] can be described thus: NCI Yeast Anticancer Drug Screen. Data for the sgs1 mgt1 strain (AID 161).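 Further: 0% = growth of cultures given vehicle only.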 To be noted: S. cerevisiae sgs1 mgt1 strain, stronger effect = higher value. The method in brief:
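Test agents were incubated with a DNA-repair-mutant yeast strain. Growth was then read and compared against vehicle-treated controls.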

A short description of experiment [4]: NCI Yeast Anticancer Drug Screen. Data for the cln2 rad14 strain (AID 165).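 Further: 0% = growth equal to vehicle treated cultures.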 To be noted: S. cerevisiae cln2 rad14 strain, stronger effect = higher value. The method, boiled down:
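The screen exposed genetically defined yeast (cln2 rad14) to test compounds and scored growth inhibition relative to vehicle-treated controls.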

Experiment [5] in a line: NCI Yeast Anticancer Drug Screen. Data for the bub3 strain (AID 167). To be noted: S. cerevisiae bub3 mutant strain, stronger effect = higher value. The method, boiled down: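 Whole-cell yeast assay. The mutant strain was incubated with compounds, and growth inhibition was determined by comparison with vehicle-treated cells.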
Experiment [6] in a line: NCI Yeast Anticancer Drug Screen. Data for the mlh1 rad18 strain (AID 175). To be noted: S. cerevisiae mlh1 rad18 strain growth inhibition, stronger effect = higher value. The method in brief:
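Compound-treated yeast growth, normalised to vehicle controls. Strain bears defined DNA repair mutations.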

[7] abbreviates: at 5.0 µM (retest, dose inferred, filed as 0.5).
The mark [8] stands for this setting: at 50.0 µM (retest, dose inferred, filed as 5.0).

Turning to `CN(C)C(=Nc1nc(=[N+](C)C)ss1)N(C)C`, the growth inhibition in experiment [1] (setting [7]) was -17% (inactive); in experiment [1] (setting [8]), -10% (inactive); in experiment [1] (at 50.0 µM), 93% (active); in experiment [2] (setting [7]), 3% (inactive); in experiment [2] (setting [8]), 8% (inactive); in experiment [2] (at 50.0 µM), 44.2% (inactive). Moreover, the growth inhibition in experiment [3] (setting [7]) is 8% (inactive); in experiment [3] (setting [8]), -19% (inactive); in experiment [3] (at 50.0 µM), 86% (active); in experiment [4] (setting [7]) it was 12% (inactive); in experiment [4] (setting [8]), 13% (inactive); in experiment [4] (at 50.0 µM), 30.4% (inactive). Further, the growth inhibition in experiment [5] (setting [7]) is 10% (inactive); in experiment [5] (setting [8]), 10% (inactive); in experiment [5] (at 50.0 µM), 49.4% (inactive); in experiment [6] (setting [7]) it was 15% (inactive); in experiment [6] (setting [8]), 13% (inactive); in experiment [6] (at 50.0 µM), 81.8% (active).
`Cc1ncc(C[n+]2cccc(CCO)c2C)c(N)n1`: the growth inhibition in experiment [1] (setting [7]) was 4% (inactive) and 16% (inactive); in experiment [1] (setting [8]), 31% (inactive) and 48% (inactive); in experiment [1] (at 50.0 µM), 55.7% (inactive) and 46.5% (inactive); in experiment [2] (setting [7]), 19% (inactive) and 11% (inactive); in experiment [2] (setting [8]), 60% (inactive) and 49% (inactive); in experiment [2] (at 50.0 µM) it was 40.5% (inactive) and 38% (inactive). Moreover, the growth inhibition is -15% (inactive) and 10% (inactive) in experiment [3] (setting [7]); 62% (inactive) and 68% (inactive) in experiment [3] (setting [8]); 87.5% (active) and 64% (inactive) in experiment [3] (at 50.0 µM); 1% (inactive) and 9% (inactive) in experiment [4] (setting [7]); 24% (inactive) and 18% (inactive) in experiment [4] (setting [8]); 58.1% (inactive) and 24.5% (inactive) in experiment [4] (at 50.0 µM). For the same molecule, the growth inhibition was -4% (inactive) and 5% (inactive) in experiment [5] (setting [7]); 14% (inactive) and 36% (inactive) in experiment [5] (setting [8]); 8.65% (inactive) and 29.9% (inactive) in experiment [5] (at 50.0 µM); 10% (inactive) and 15% (inactive) in experiment [6] (setting [7]); 63% (inactive) and 48% (inactive) in experiment [6] (setting [8]); 72% (active) and 71.2% (active) in experiment [6] (at 50.0 µM).
Regarding `O=[N+]([O-])c1ccc(SSc2ccc([N+](=O)[O-])cc2)cc1`, the growth inhibition in experiment [1] (setting [7]) was 35% (inactive) and 88% (active); in experiment [1] (setting [8]) it was 98% (active); in experiment [1] (at 50.0 µM), 98.2% (active) and 65.7% (inactive); in experiment [2] (setting [7]), 70% (active) and 99% (active); in experiment [2] (setting [8]), 99% (active); in experiment [2] (at 50.0 µM) it was 98.9% (active) and 38.1% (inactive). For the same molecule, the growth inhibition in experiment [3] (setting [7]) was 91% (active) and 87% (active); in experiment [3] (setting [8]), 99% (active) and 98% (active); in experiment [3] (at 50.0 µM), 99% (active) and 68.8% (inactive); in experiment [4] (setting [7]), 27% (inactive) and 65% (inactive); in experiment [4] (setting [8]) it was 97% (active); in experiment [4] (at 50.0 µM), 93.7% (active) and -34.6% (inactive). In addition, the growth inhibition in experiment [5] (setting [7]) is 58% (inactive) and 98% (active); in experiment [5] (setting [8]), 99% (active); in experiment [5] (at 50.0 µM), 98.5% (active) and 49.2% (inactive); in experiment [6] (setting [7]), 70% (active) and 87% (active); in experiment [6] (setting [8]) it was 98% (active); in experiment [6] (at 50.0 µM), 98.3% (active) and 69.6% (inactive).
`COc1c(CBr)c(CBr)c(OC)c2c1C(=O)c1ccccc1C2=O`: the growth inhibition is 33% (inactive) in experiment [1] (setting [7]); 99% (active) in experiment [1] (setting [8]); 87.2% (active) in experiment [1] (at 50.0 µM); 14% (inactive) in experiment [2] (setting [7]); 99% (active) in experiment [2] (setting [8]); 63.8% (inactive) in experiment [2] (at 50.0 µM). Further, the growth inhibition is 23% (inactive) in experiment [3] (setting [7]); 99% (active) in experiment [3] (setting [8]); 86.7% (active) in experiment [3] (at 50.0 µM); 2% (inactive) in experiment [4] (setting [7]); 99% (active) in experiment [4] (setting [8]); 41% (inactive) in experiment [4] (at 50.0 µM). Further, the growth inhibition was 9% (inactive) in experiment [5] (setting [7]); 99% (active) in experiment [5] (setting [8]); 64.2% (inactive) in experiment [5] (at 50.0 µM); 19% (inactive) in experiment [6] (setting [7]); 99% (active) in experiment [6] (setting [8]); 92.8% (active) in experiment [6] (at 50.0 µM).
As to `Nc1ncnc2c(C3OC(CO)C(O)C3O)scc12` (stereo not drawn), the growth inhibition is 12% (inactive) in experiment [1] (setting [7]); 36% (inactive) in experiment [1] (setting [8]); 15.8% (inactive) in experiment [1] (at 50.0 µM); 12% (inactive) in experiment [2] (setting [7]); 40% (inactive) in experiment [2] (setting [8]); 26.4% (inactive) in experiment [2] (at 50.0 µM). Further, the growth inhibition in experiment [3] (setting [7]) is 7% (inactive); in experiment [3] (setting [8]) it was 42% (inactive); in experiment [3] (at 50.0 µM), 39.4% (inactive); in experiment [4] (setting [7]) it was 21% (inactive); in experiment [4] (setting [8]) it was 5% (inactive); in experiment [4] (at 50.0 µM), 30.9% (inactive). In addition, the growth inhibition in experiment [5] (setting [7]) was -21% (inactive); in experiment [5] (setting [8]) it was 30% (inactive); in experiment [5] (at 50.0 µM) it was 47.6% (inactive); in experiment [6] (setting [7]) it was 14% (inactive); in experiment [6] (setting [8]), 63% (inactive); in experiment [6] (at 50.0 µM), 39.4% (inactive).
For `Cc1c2cc[n+](C)cc2c(C)c2c1[nH]c1ccccc12`, the growth inhibition is 28% (inactive) in experiment [1] (setting [7]); 68% (inactive) in experiment [1] (setting [8]); 27.5% (inactive) and 40.4% (inactive) in experiment [1] (at 50.0 µM); 18% (inactive) in experiment [2] (setting [7]); 22% (inactive) in experiment [2] (setting [8]); 29.2% (inactive) and -21.1% (inactive) in experiment [2] (at 50.0 µM). Moreover, the growth inhibition was 28% (inactive) in experiment [3] (setting [7]); 36% (inactive) in experiment [3] (setting [8]); 75.7% (active) and -25% (inactive) in experiment [3] (at 50.0 µM); 27% (inactive) in experiment [4] (setting [7]); 32% (inactive) in experiment [4] (setting [8]); 23.8% (inactive) and 2.8% (inactive) in experiment [4] (at 50.0 µM). The growth inhibition in experiment [5] (setting [7]) is 12% (inactive); in experiment [5] (setting [8]) it was 31% (inactive); in experiment [5] (at 50.0 µM), 62.8% (inactive) and -38.5% (inactive); in experiment [6] (setting [7]) it was 16% (inactive); in experiment [6] (setting [8]), 39% (inactive); in experiment [6] (at 50.0 µM) it was 54.5% (inactive) and 26.9% (inactive).
